Source: PubChem BioAssay (NCI)
About 79,000 compounds went through this panel and 15% of them were active in at least one assay; those are over-represented in the sample as a whole. A number with no mark means an inactive call. Calls of active or inactive are those of the source. No stated cut-off is given here; in the data, active means growth inhibition above about 70%; inactive means the rest.

Key:
[1] = NCI Yeast Anticancer Drug Screen. Data for the rad52 strain (AID 147);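 further: 0% = growth of vehicle-treated control cultures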; conditions: S. cerevisiae rad52 mutant growth inhibition, stronger effect = higher value
Summary of the method: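 DNA repair-defective yeast; compound exposure; growth scored against vehicle controls.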

[2] = NCI Yeast Anticancer Drug Screen. Data for the wt1 strain (AID 149);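 further: 0% = growth of vehicle-treated wt1 cultures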; conditions: S. cerevisiae wt1 strain (SPY 50644) growth inhibition, stronger effect = higher value
Summary of the method: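 The wt1 strain was treated with compounds, and growth was compared with vehicle-treated cultures to give inhibition.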

[3] = NCI Yeast Anticancer Drug Screen. Data for the rad50EPP+ strain (AID 151);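 further: 0% = growth of vehicle-treated control cultures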; conditions: S. cerevisiae rad50 mutant strain, stronger effect = higher value
Summary of the method: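 rad50EPP+ yeast treated with test compounds. Readout: growth vs vehicle control.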

[4] = NCI Yeast Anticancer Drug Screen. Data for the rad50 strain (AID 155);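 further: 0% = growth of vehicle-only cultures of the same strain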; conditions: S. cerevisiae rad50 strain growth inhibition, stronger effect = higher value
Summary of the method: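 Cells are treated with compound, grown, and their growth is then scored against vehicle-only cultures of the same repair-deficient yeast strain.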

[5] = NCI Yeast Anticancer Drug Screen. Data for the mec2-1 strain (AID 157); conditions: S. cerevisiae mec2-1 strain, stronger effect = higher value
Summary of the method: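 Growth inhibition is read against vehicle-treated controls after compound exposure of the mec2-1 yeast strain, which is defective in DNA damage repair or cell cycle control.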

[6] = NCI Yeast Anticancer Drug Screen. Data for the rad14 strain (AID 159);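 further: 0% = growth of vehicle-treated control cultures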; conditions: S. cerevisiae rad14 strain growth inhibition, stronger effect = higher value
Summary of the method: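 Readout: yeast growth inhibition, referenced to vehicle-only cultures. Strain bears a defined alteration in DNA damage repair.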

[7] = NCI Yeast Anticancer Drug Screen. Data for the sgs1 mgt1 strain (AID 161);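 further: 0% = growth of cultures given vehicle only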; conditions: S. cerevisiae sgs1 mgt1 strain, stronger effect = higher value
Summary of the method: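 Growth of a repair-deficient yeast mutant was monitored after compound treatment and expressed as inhibition relative to vehicle-treated cultures.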

[8] = NCI Yeast Anticancer Drug Screen. Data for the CLN2oe strain (AID 163);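 further: 0% = growth of vehicle-only control cultures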; conditions: S. cerevisiae CLN2oe strain, stronger effect = higher value
Summary of the method: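 Compound-treated yeast; growth vs vehicle ctrl = % inhibition. Genetically altered strain (cell-cycle control).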

[9] = NCI Yeast Anticancer Drug Screen. Data for the cln2 rad14 strain (AID 165);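 further: 0% = growth equal to vehicle treated cultures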; conditions: S. cerevisiae cln2 rad14 strain, stronger effect = higher value
Summary of the method: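 Growth inhibition, relative to vehicle-treated controls, is the read-out. The test organism is a yeast strain with defined genetic alterations, cln2 rad14.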

[10] = NCI Yeast Anticancer Drug Screen. Data for the bub3 strain (AID 167); conditions: S. cerevisiae bub3 mutant strain, stronger effect = higher value
Summary of the method: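 Part of a panel of yeast mutants defective in DNA damage repair or cell cycle regulation. Each strain is grown with compound, and inhibition is calculated relative to solvent-treated cultures.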

[11] = NCI Yeast Anticancer Drug Screen. Data for the wt2 strain (AID 169);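 further: 0% = growth of vehicle-treated yeast cultures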; conditions: S. cerevisiae wt2 strain growth inhibition, stronger effect = higher value
Summary of the method: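 Compound exposure of yeast; growth compared with vehicle controls; inhibition reported.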

[12] = NCI Yeast Anticancer Drug Screen. Data for the mlh1 strain (AID 171);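 further: 0% = growth of vehicle-treated control cultures of the same strain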; conditions: S. cerevisiae mlh1 strain growth inhibition, stronger effect = higher value
Summary of the method: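 Compounds are applied to a genetically altered yeast strain, and its growth is compared with that of vehicle-treated cultures to give percent inhibition.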

[13] = NCI Yeast Anticancer Drug Screen. Data for the sgs1 strain (AID 173);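 further: 0% = growth of vehicle-only control cultures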; conditions: S. cerevisiae sgs1 mutant, stronger effect = higher value
Summary of the method: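 Compounds applied to genetically altered yeast; growth compared with vehicle-treated cultures to give % inhibition.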

[14] = NCI Yeast Anticancer Drug Screen. Data for the mlh1 rad18 strain (AID 175); conditions: S. cerevisiae mlh1 rad18 strain growth inhibition, stronger effect = higher value
Summary of the method: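 Cells of a genetically altered yeast strain, deficient in DNA damage repair, were treated with compound. Their growth was then compared with that of vehicle-treated cultures to give inhibition.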

[15] = NCI Yeast Anticancer Drug Screen. Data for the rad18 strain (AID 177); conditions: S. cerevisiae rad18 mutant growth inhibition, stronger effect = higher value
Summary of the method: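 Compounds are applied to a repair-deficient yeast strain, and growth is compared with that of vehicle-treated cultures to give percent inhibition.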

[16] = NCI Yeast Anticancer Drug Screen. Data for the mgt1 strain (AID 153); conditions: S. cerevisiae mgt1 mutant growth inhibition, stronger effect = higher value
Summary of the method: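 Growth inhibition relative to vehicle controls was scored for the mgt1 yeast strain after compound exposure.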

[17] = at 5.0 µM (retest, dose inferred, filed as 0.5)
[18] = at 50.0 µM (retest, dose inferred, filed as 5.0)

Nc1ncc(-c2ccc(Br)cc2)s1
growth inhibition ([1]; at 1.2 µM): 20% | growth inhibition ([1]; at 3.7 µM): 35% | growth inhibition ([1]; at 11.0 µM): 36% | growth inhibition ([1]; at 33.0 µM): 92% (active) | growth inhibition ([1]; at 100.0 µM): 98% (active) | growth inhibition ([2]; at 1.2 µM): 9% | growth inhibition ([2]; at 3.7 µM): 17% | growth inhibition ([2]; at 11.0 µM): 22% | growth inhibition ([2]; at 33.0 µM): 92% (active) | growth inhibition ([2]; at 100.0 µM): 98% (active) | growth inhibition ([3]; at 1.2 µM): 19% | growth inhibition ([3]; at 3.7 µM): 29% | growth inhibition ([3]; at 11.0 µM): 47% | growth inhibition ([3]; at 33.0 µM): 93% (active) | growth inhibition ([3]; at 100.0 µM): 97% (active) | growth inhibition ([4]; at 1.2 µM): 7% | growth inhibition ([4]; at 3.7 µM): 7% | growth inhibition [4, 17]: 51% | growth inhibition ([4]; at 11.0 µM): 13% | growth inhibition ([4]; at 33.0 µM): 91% (active) | growth inhibition [4, 18]: 51% | growth inhibition ([4]; at 50.0 µM): 89.5% (active) | growth inhibition ([4]; at 100.0 µM): 97% (active) | growth inhibition ([5]; at 1.2 µM): -22% | growth inhibition ([5]; at 3.7 µM): -1% | growth inhibition [5, 17]: 53% | growth inhibition ([5]; at 11.0 µM): -15% | growth inhibition ([5]; at 33.0 µM): 92% (active) | growth inhibition [5, 18]: 55% | growth inhibition ([5]; at 50.0 µM): 93% (active) | growth inhibition ([5]; at 100.0 µM): 98% (active) | growth inhibition ([6]; at 1.2 µM): -25% | growth inhibition ([6]; at 3.7 µM): -8% | growth inhibition ([6]; at 11.0 µM): -1% | growth inhibition ([6]; at 33.0 µM): 93% (active) | growth inhibition ([6]; at 100.0 µM): 97% (active) | growth inhibition [7, 17]: 18% | growth inhibition [7, 18]: 99% (active) | growth inhibition ([7]; at 50.0 µM): 92.7% (active) | growth inhibition ([8]; at 1.2 µM): 21% | growth inhibition ([8]; at 3.7 µM): 3% | growth inhibition ([8]; at 11.0 µM): -7% | growth inhibition ([8]; at 33.0 µM): 90% (active) | growth inhibition ([8]; at 100.0 µM): 97% (active) | growth inhibition [9, 17]: 56% | growth inhibition [9, 18]: 99% (active) | growth inhibition ([9]; at 50.0 µM): 90.3% (active) | growth inhibition ([10]; at 1.2 µM): -8% | growth inhibition ([10]; at 3.7 µM): -8% | growth inhibition [10, 17]: -18% | growth inhibition ([10]; at 11.0 µM): -11% | growth inhibition ([10]; at 33.0 µM): 82% (active) | growth inhibition [10, 18]: 99% (active) | growth inhibition ([10]; at 50.0 µM): 89.8% (active) | growth inhibition ([10]; at 100.0 µM): 97% (active) | growth inhibition ([11]; at 1.2 µM): 8% | growth inhibition ([11]; at 3.7 µM): 8% | growth inhibition ([11]; at 11.0 µM): 8% | growth inhibition ([11]; at 33.0 µM): 93% (active) | growth inhibition ([11]; at 100.0 µM): 98% (active) | growth inhibition ([12]; at 1.2 µM): -9% | growth inhibition ([12]; at 3.7 µM): -14% | growth inhibition ([12]; at 11.0 µM): -1% | growth inhibition ([12]; at 33.0 µM): 94% (active) | growth inhibition ([12]; at 100.0 µM): 97% (active) | growth inhibition ([13]; at 1.2 µM): 19% | growth inhibition ([13]; at 3.7 µM): 26% | growth inhibition ([13]; at 11.0 µM): 34% | growth inhibition ([13]; at 33.0 µM): 92% (active) | growth inhibition ([13]; at 100.0 µM): 97% (active) | growth inhibition [14, 17]: 39% | growth inhibition [14, 18]: 55% | growth inhibition ([14]; at 50.0 µM): 89.9% (active) | growth inhibition ([15]; at 1.2 µM): -29% | growth inhibition ([15]; at 3.7 µM): -30% | growth inhibition ([15]; at 11.0 µM): -16% | growth inhibition ([15]; at 33.0 µM): 91% (active) | growth inhibition ([15]; at 100.0 µM): 97% (active)

Cc1nc2ccc(N=NN(C)C)cc2[nH]1
growth inhibition ([1]; at 1.2 µM): 11% | growth inhibition ([1]; at 3.7 µM): 8% | growth inhibition ([1]; at 11.0 µM): 3% | growth inhibition ([1]; at 33.0 µM): 72% (active) | growth inhibition ([1]; at 100.0 µM): 97% (active) | growth inhibition ([3]; at 1.2 µM): 13% | growth inhibition ([3]; at 3.7 µM): 14% | growth inhibition ([3]; at 11.0 µM): 8% | growth inhibition ([3]; at 33.0 µM): 51% | growth inhibition ([3]; at 100.0 µM): 98% (active) | growth inhibition ([16]; at 1.2 µM): 2% | growth inhibition ([16]; at 3.7 µM): 3% | growth inhibition ([16]; at 11.0 µM): 15% | growth inhibition ([16]; at 33.0 µM): 99% (active) | growth inhibition ([16]; at 100.0 µM): 99% (active) | growth inhibition ([4]; at 1.2 µM): 22% | growth inhibition ([4]; at 3.7 µM): 16% | growth inhibition [4, 17]: -3% | growth inhibition ([4]; at 11.0 µM): 15% | growth inhibition ([4]; at 33.0 µM): 83% (active) | growth inhibition [4, 18]: 97% (active) | growth inhibition ([4]; at 50.0 µM): 84% (active) | growth inhibition ([4]; at 100.0 µM): 98% (active) | growth inhibition ([5]; at 1.2 µM): 15% | growth inhibition ([5]; at 3.7 µM): 21% | growth inhibition [5, 17]: -9% | growth inhibition ([5]; at 11.0 µM): 20% | growth inhibition ([5]; at 33.0 µM): 98% (active) | growth inhibition [5, 18]: 98% (active) | growth inhibition ([5]; at 50.0 µM): 91.3% (active) | growth inhibition ([5]; at 100.0 µM): 98% (active) | growth inhibition ([6]; at 1.2 µM): 4% | growth inhibition ([6]; at 3.7 µM): 4% | growth inhibition ([6]; at 11.0 µM): 12% | growth inhibition ([6]; at 33.0 µM): 15% | growth inhibition ([6]; at 100.0 µM): 97% (active) | growth inhibition [7, 17]: -6% | growth inhibition [7, 18]: 7% | growth inhibition ([7]; at 50.0 µM): 88.8% (active) | growth inhibition ([8]; at 1.2 µM): 8% | growth inhibition ([8]; at 3.7 µM): 1% | growth inhibition ([8]; at 11.0 µM): 30% | growth inhibition ([8]; at 33.0 µM): 96% (active) | growth inhibition ([8]; at 100.0 µM): 96% (active) | growth inhibition [9, 17]: 8% | growth inhibition [9, 18]: 35% | growth inhibition ([9]; at 50.0 µM): 87.5% (active) | growth inhibition ([10]; at 1.2 µM): -6% | growth inhibition ([10]; at 3.7 µM): -5% | growth inhibition [10, 17]: -19% | growth inhibition ([10]; at 11.0 µM): -2% | growth inhibition ([10]; at 33.0 µM): 97% (active) | growth inhibition [10, 18]: 98% (active) | growth inhibition ([10]; at 50.0 µM): 87.8% (active) | growth inhibition ([10]; at 100.0 µM): 98% (active) | growth inhibition ([11]; at 1.2 µM): -15% | growth inhibition ([11]; at 3.7 µM): 4% | growth inhibition ([11]; at 11.0 µM): 6% | growth inhibition ([11]; at 33.0 µM): 98% (active) | growth inhibition ([11]; at 100.0 µM): 98% (active) | growth inhibition ([12]; at 1.2 µM): 2% | growth inhibition ([12]; at 3.7 µM): 3% | growth inhibition ([12]; at 11.0 µM): 15% | growth inhibition ([12]; at 33.0 µM): 99% (active) | growth inhibition ([12]; at 100.0 µM): 99% (active) | growth inhibition ([13]; at 1.2 µM): 27% | growth inhibition ([13]; at 3.7 µM): 39% | growth inhibition ([13]; at 11.0 µM): 40% | growth inhibition ([13]; at 33.0 µM): 49% | growth inhibition ([13]; at 100.0 µM): 99% (active) | growth inhibition [14, 17]: -7% | growth inhibition [14, 18]: 98% (active) | growth inhibition ([14]; at 50.0 µM): 89% (active) | growth inhibition ([15]; at 1.2 µM): 18% | growth inhibition ([15]; at 3.7 µM): 23% | growth inhibition ([15]; at 11.0 µM): 26% | growth inhibition ([15]; at 33.0 µM): 77% (active) | growth inhibition ([15]; at 100.0 µM): 98% (active)
